ATXN viability: Viability Counterscreen for Primary qHTS for Inhibitors of ATXN expression; hit rate 0.49% among 400,000; S2 cells (HEK-293 line with an ATXN2-luciferase reporter) viability, CellTiter-Fluor protease fluorescence, 24 h; AID 651635, 2014; Potency, µM (series often up to 56.7 µM), usual class: cytotoxic; also: nearly all actives have a fitted effect of over 40% in size
TGFb inhibitor: qHTS for Inhibitors of TGF-b; HepG2 CAGA-GFP TGF-b/SMAD3 reporter, GFP fluorescence, 18 h; TGF-beta stimulated, 500 pg/mL final; Potency, µM (highest dose often 46.1 µM), for inactives: at the highest dose activity, negative = inhibition, most hits filed as inhibitors; hit rate 1.2% among 410,000; also: % is scaled to controls: 0 for no effect and ±100 for the full control effect; nearly all actives have a fitted effect of over 65% in size
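First, reporter cells (HEPG2 CAGA-GFP) rested 2 h at 37 degrees C. Next, compounds were pinned in and TGF-beta added to 500 pg/mL final. After 18 h, GFP was imaged per cell and summed per well.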
DT40 TDP1 no CPT: qHTS for Inhibitors of human tyrosyl-DNA phosphodiesterase 1 (TDP1): qHTS in cells in absence of CPT; DT40 Tdp1-/- hTDP1 cells, no CPT, ATP luminescence, 48 h; Potency, µM (series often up to 46.2 µM), for inactives: at the highest dose activity change, negative = growth inhibition, most hits filed as inhibitors; hit rate 15% among 420,000; also: % is scaled to controls: 0 for no effect and ±100 for the full control effect; nearly all actives have a fitted effect of over 55% in size
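Compound effects on proliferation are scored in DT40 Tdp1-/-;hTDP1 cells in the absence of CPT. ATP levels (CellTiter-Glo luminescence) are recorded after a ≥48 hr, 37 °C incubation.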
ATXN2 expr inh: Primary qHTS for Inhibitors of ATXN expression. AID 1745845, 2022. HEK-293 ATXN2-luciferase reporter, luminescence, 24 h. hit rate 0.72% among 360,000. Potency, µM (top dose mostly 57 µM), inactives show at the top dose activity change, negative = inhibition, actives largely listed as inhibitors; also: % is scaled to controls: 0 for no effect and ±100 for the full control effect; nearly all actives have a fitted effect of over 55% in size
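ATXN2-luciferase reporter cells (luciferase flanked by upstream and downstream ATXN2 gene portions) were treated 24 h at 37 °C with compounds at up to 57 uM. SteadyGlo luminescence gave expression; GF-AFC fluorescence gave viability.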
HepG2 viability: qHTS for Inhibitors of TGF-b: Cytotox Counterscreen | HepG2 CAGA-GFP viability, ATP luminescence, 18 h | Potency, µM (highest dose often 46.1 µM), without a hit: at the top dose activity change, negative = cytotoxicity, usual class: cytotoxic | hit rate 0.76% among 410,000
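CellTiter-Glo luminescence gave cytotoxicity after 18 hours at 37 degrees C. The cells were HepG2 CAGA-GFP in 1% FBS DMEM, stimulated with 500 pg/mL TGF-beta after compound addition. %Activity was normalised to no-cell wells (complete cell-killing) and DMSO (no toxicity), and curves were fitted and classified.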
TDP1 cell CPT: qHTS for Inhibitors of human tyrosyl-DNA phosphodiesterase 1 (TDP1): qHTS in cells in presence of CPT | Potency, µM (highest dose often 46.2 µM), for the others: at the highest dose activity change, negative = growth inhibition, actives largely listed as inhibitors | chicken DT40 Tdp1-/-;hTDP1 cells + 20 nM CPT, ATP luminescence, 48 h | AID 686979, 2013 | hit rate 12% among 420,000; also: % is scaled to controls: 0 for no effect and ±100 for the full control effect; nearly all actives have a fitted effect of over 55% in size
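Cell growth measured by CellTiter-Glo luminescence after a minimum 48 h, 37 C compound exposure with 20 nM CPT in Tdp1-knockout DT40 cells stably expressing hTDP1, seeded 400/well; qHTS titration format.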
* = called active by the depositor; [ ] = dose if it differs, or a comment. Most compounds without a hit are left out; they make up all but 17% or so of the library. Calls follow the shape of the dose curve; as a rule, active = well fitted curve in the direction sought with a large enough effect; inconclusive = small, poorly fitted or top-dose-only effect, or another doubt; inactive = no such curve, though single readings can be large; an effect the other way counts as inactive or inconclusive. Potency is read from the fitted curve at half-maximal effect.

Cc1ccc(Cl)cc1N1CCN(C(=O)c2cn(C)c(=O)c3c2c2ccccc2n3C)CC1 was read as ATXN viability inconclusive, TGFb inhibitor -8%, DT40 TDP1 no CPT 18µM*, ATXN2 expr inh inconclusive, HepG2 viability -10% and TDP1 cell CPT inconclusive.
O=c1[nH]c(O)c(N=Nc2cc([N+](=O)[O-])ccc2O)c(=O)[nH]1 was read as ATXN viability 9.5µM*, TGFb inhibitor -1%, DT40 TDP1 no CPT -27%, ATXN2 expr inh 4%, HepG2 viability 1% and TDP1 cell CPT -7%.
`CCOC(=O)c1ccc(NC(=O)CCNS(=O)(=O)c2ccc3c(c2)oc(=O)n3C)cc1` gave ATXN viability inactive, TGFb inhibitor inconclusive, DT40 TDP1 no CPT -5%, ATXN2 expr inh 15%, HepG2 viability -67% and TDP1 cell CPT -13%.
`Cc1ccc(CNS(=O)(=O)c2cc3c(cc2C)N(C)CCO3)cc1` gave ATXN viability inconclusive, TGFb inhibitor inconclusive, DT40 TDP1 no CPT inconclusive, ATXN2 expr inh -3%, HepG2 viability -2% and TDP1 cell CPT inconclusive.
`CCOC(=O)N1CCN(c2ccc(Cl)c(Cl)c2)CC1` gave ATXN viability inactive, TGFb inhibitor -29%, DT40 TDP1 no CPT 13µM*, ATXN2 expr inh -8%, HepG2 viability -13% and TDP1 cell CPT inconclusive.
Screening CNC(=O)c1cccn(Cc2cccc(C(F)(F)F)c2)c1=O returned ATXN viability inactive, TGFb inhibitor 0%, DT40 TDP1 no CPT inconclusive, ATXN2 expr inh 1%, HepG2 viability -19% and TDP1 cell CPT -8%.
Screening COc1c(C)cc(C(=O)C2CCCN(Cc3ccccn3)C2)cc1C (configuration not stated) returned ATXN viability inactive, TGFb inhibitor inconclusive, DT40 TDP1 no CPT 18µM*, ATXN2 expr inh -7%, HepG2 viability -20% and TDP1 cell CPT inconclusive.
`COc1cccc(CNCCc2c[nH]c3ccccc23)c1OC` gave ATXN viability inactive, TGFb inhibitor -2%, DT40 TDP1 no CPT -15%, ATXN2 expr inh -12%, HepG2 viability -1% and TDP1 cell CPT 2%.
Screening C=C1CCN(C(CC(C)C)C(=O)Nc2ccc(OC)cc2)S(=O)(=O)c2ccccc21 (configuration not stated) returned TGFb inhibitor inconclusive and HepG2 viability -17%.
`CCCC[C@@H](C)C[C@@H](C)C(=O)N(C)[C@@H](CC(C)C)C(=O)N[C@H](C(=O)N(C)[C@H](C(=O)N1C[C@@H](O)C[C@H]1C(=O)N1C(=O)C=C[C@@H]1C)C(C)C)C(C)OC(C)=O` (some centres not stated) gave TGFb inhibitor inconclusive, DT40 TDP1 no CPT 0.0065µM*, ATXN2 expr inh inconclusive, HepG2 viability -113% and TDP1 cell CPT 0.037µM*.
`Cc1nc2ccccc2n1C1CCN(Cc2nnnn2CCc2ccccc2)CC1` gave ATXN viability inactive, TGFb inhibitor 8%, DT40 TDP1 no CPT inconclusive, ATXN2 expr inh -11%, HepG2 viability -20% and TDP1 cell CPT inconclusive.
Screening COc1ccccc1CN1CCCC(C(=O)c2ccccc2SC)C1 (configuration not stated) returned ATXN viability inactive, TGFb inhibitor inconclusive, DT40 TDP1 no CPT 21µM*, ATXN2 expr inh -22%, HepG2 viability -3% and TDP1 cell CPT 13µM*.
For COC(=O)C1=C(c2ccc(C(C)=O)cc2)C[C@@H]2CC[C@H]1N2C(=O)NCCOc1ccccc1Cl the results were ATXN viability inactive, TGFb inhibitor -21%, DT40 TDP1 no CPT inconclusive, ATXN2 expr inh -2%, HepG2 viability -21% and TDP1 cell CPT 23µM*.
For CCOC(=O)C1(c2ccccc2)CCN(CC(=O)Nc2ccc(C)cc2)CC1 the results were ATXN viability inactive, TGFb inhibitor 12%, DT40 TDP1 no CPT inconclusive, HepG2 viability -22% and TDP1 cell CPT inconclusive.
O=C(c1cc(-c2ccc(Cl)cc2)n[nH]1)N1CCN(S(=O)(=O)c2ccc(Br)s2)CC1 was read as TGFb inhibitor 0%, DT40 TDP1 no CPT 15µM*, HepG2 viability -20% and TDP1 cell CPT inconclusive.
For COc1cc2c3cc1Oc1c(OC)c(OC)cc4c1C(Cc1cccc(c1)Oc1ccc(c(O)c1)CC3N(C)CC2)N(C)CC4 (configuration not stated) the results were DT40 TDP1 no CPT 0% and TDP1 cell CPT 2%.
Screening CCC1(C)CC(=O)NC(=O)C1 returned ATXN viability inactive, DT40 TDP1 no CPT 4%[21.1 µM] and TDP1 cell CPT 0%[21.1 µM].
O=C1CSC(c2ccccc2Cl)c2cc(Cl)ccc2N1 (configuration not stated) was read as DT40 TDP1 no CPT 39µM* and TDP1 cell CPT inconclusive.
COc1ccc(C#Cc2ccc3c(c2)O[C@H](CN(C)S(=O)(=O)c2ccccc2F)[C@H](C)CN([C@H](C)CO)S3(=O)=O)cc1 was read as ATXN viability inactive, TGFb inhibitor -21%, DT40 TDP1 no CPT 21µM*, ATXN2 expr inh 5%, HepG2 viability -1% and TDP1 cell CPT inconclusive.
For C#CCN1C(=O)C2(C(C#N)=C(N)OC(C)=C2C(=O)OCc2ccccc2)c2ccccc21 (configuration not stated) the results were ATXN viability inactive, TGFb inhibitor 0%, DT40 TDP1 no CPT 23µM*, ATXN2 expr inh -8%, HepG2 viability -29% and TDP1 cell CPT inconclusive.
Screening C[C@]12CC[C@H]3[C@@H](CC[C@@]45O[C@H]4C(O)=C(C#N)C[C@]35C)[C@H]1CC[C@H]2O returned ATXN viability inactive and ATXN2 expr inh -6%.
Screening O=C(CNC(=O)c1ccco1)OCN1C(=O)c2ccccc2C1=O returned ATXN viability inactive, TGFb inhibitor 5%, DT40 TDP1 no CPT inconclusive, ATXN2 expr inh -14%, HepG2 viability -2% and TDP1 cell CPT inconclusive.

Compound activity as filed in PubChem BioAssay.
